Test in all cases: DAPPL (digital affinity profiling via proximity ligation, sequencing); 10 mM Tris-HCl pH 7.5, 50 mM NaCl, 1 mM DTT, 4% glycerol, room temperature, 30 min; GST-TFs on glutathione beads, 16-mer random dsDNA library, 0.1% formaldehyde crosslink after washing; high values mean tight binding
Common to all, as to conditions: protein: recombinant; tags: N-terminal GST; dsDNA, one strand shown

For assay [1], the target named is T1, GABPA (Homo sapiens, UniProt Q06546 1-454).
T1 sequence: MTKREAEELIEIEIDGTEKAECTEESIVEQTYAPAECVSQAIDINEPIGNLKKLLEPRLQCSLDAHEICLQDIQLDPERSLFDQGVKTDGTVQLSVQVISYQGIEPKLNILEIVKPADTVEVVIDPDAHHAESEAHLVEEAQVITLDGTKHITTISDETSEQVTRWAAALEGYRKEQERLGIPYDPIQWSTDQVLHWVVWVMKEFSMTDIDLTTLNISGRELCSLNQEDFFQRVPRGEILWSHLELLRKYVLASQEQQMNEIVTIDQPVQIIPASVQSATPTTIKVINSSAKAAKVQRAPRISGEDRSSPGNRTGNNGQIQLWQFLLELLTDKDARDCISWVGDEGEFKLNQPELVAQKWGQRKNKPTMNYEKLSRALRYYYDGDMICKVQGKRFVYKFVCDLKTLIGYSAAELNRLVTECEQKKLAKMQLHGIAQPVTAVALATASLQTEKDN
In a few lines: (§1)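 Pools were built from human transcription factors expressed in yeast as GST fusions, captured on glutathione beads and DNA-barcoded, along with a tag-only sample. Incubation with 200 nmole of a 16-mer random double-stranded DNA library lasted 30 min at room temperature in Tris/NaCl/DTT/glycerol buffer, and was followed by washing, 0.1% formaldehyde crosslinking, proximity ligation, PCR amplification and Illumina NextSeq500 sequencing. Binding signal is the quotient of each hexamer's read frequency for a factor and its frequency for the tag-only sample.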

For assay [2], the target named is ETV5 (Homo sapiens, UniProt P41161 1-510). Put shortly: as §1
Sequence of ETV5 (P41161 whole entry): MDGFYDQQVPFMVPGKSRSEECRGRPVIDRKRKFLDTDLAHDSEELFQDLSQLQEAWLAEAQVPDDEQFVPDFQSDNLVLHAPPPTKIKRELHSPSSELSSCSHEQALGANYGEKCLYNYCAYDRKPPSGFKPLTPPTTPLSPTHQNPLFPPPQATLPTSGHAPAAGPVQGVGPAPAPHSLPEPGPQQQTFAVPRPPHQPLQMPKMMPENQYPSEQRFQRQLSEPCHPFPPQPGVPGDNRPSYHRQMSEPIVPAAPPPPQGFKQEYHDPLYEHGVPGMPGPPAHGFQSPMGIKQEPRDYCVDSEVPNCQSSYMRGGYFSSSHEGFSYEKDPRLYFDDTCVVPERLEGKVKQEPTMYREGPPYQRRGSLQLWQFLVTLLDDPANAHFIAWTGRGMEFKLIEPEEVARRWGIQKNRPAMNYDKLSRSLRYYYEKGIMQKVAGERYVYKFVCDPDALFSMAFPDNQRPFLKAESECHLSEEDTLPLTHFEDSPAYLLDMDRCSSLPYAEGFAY
For assay [3], the target named is T2, ETV3 (Homo sapiens, UniProt P41162-2 1-143).
T2 sequence: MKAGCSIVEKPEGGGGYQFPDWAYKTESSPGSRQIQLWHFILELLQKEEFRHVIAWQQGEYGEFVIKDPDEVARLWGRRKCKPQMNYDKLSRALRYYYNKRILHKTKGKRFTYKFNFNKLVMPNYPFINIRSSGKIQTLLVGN
In a few lines:
as §1

Assay [4] has as its target T3, ELK1 (Homo sapiens, UniProt P19419 1-428).
T3 sequence: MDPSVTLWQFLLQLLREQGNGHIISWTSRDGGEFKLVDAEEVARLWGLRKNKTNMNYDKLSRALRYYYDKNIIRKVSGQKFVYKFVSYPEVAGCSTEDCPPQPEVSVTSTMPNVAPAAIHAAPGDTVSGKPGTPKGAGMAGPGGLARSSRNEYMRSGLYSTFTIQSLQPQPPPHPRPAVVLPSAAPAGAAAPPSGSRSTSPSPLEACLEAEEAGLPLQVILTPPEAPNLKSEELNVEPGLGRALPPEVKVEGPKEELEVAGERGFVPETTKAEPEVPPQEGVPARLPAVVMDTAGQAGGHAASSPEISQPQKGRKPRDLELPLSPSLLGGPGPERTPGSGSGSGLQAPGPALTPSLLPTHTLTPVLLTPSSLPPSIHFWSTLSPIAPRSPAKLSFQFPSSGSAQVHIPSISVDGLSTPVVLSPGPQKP
In a few lines:
as §1

The target in assay [5] is ELF1 (Homo sapiens, UniProt P32519 1-619). In a few lines:
as §1

Assay [6] addresses T4, EHF (Homo sapiens, UniProt Q9NZC4 1-300).
T4 sequence: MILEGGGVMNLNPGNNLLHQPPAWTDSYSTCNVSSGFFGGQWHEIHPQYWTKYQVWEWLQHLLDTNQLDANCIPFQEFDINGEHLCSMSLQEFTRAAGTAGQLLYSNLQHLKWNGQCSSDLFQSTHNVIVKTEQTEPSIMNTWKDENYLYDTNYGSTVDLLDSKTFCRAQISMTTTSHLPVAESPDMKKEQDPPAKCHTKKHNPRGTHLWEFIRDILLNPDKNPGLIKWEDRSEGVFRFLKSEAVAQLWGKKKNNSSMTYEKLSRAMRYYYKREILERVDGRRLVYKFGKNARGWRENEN
Put shortly: as §1

The target in assay [7] is ELF4 (Homo sapiens, UniProt Q99607 1-663). In a few lines:
as §1

Assay [8] addresses T5, ELK4 (Homo sapiens, UniProt P28324-2 1-405).
T5 sequence: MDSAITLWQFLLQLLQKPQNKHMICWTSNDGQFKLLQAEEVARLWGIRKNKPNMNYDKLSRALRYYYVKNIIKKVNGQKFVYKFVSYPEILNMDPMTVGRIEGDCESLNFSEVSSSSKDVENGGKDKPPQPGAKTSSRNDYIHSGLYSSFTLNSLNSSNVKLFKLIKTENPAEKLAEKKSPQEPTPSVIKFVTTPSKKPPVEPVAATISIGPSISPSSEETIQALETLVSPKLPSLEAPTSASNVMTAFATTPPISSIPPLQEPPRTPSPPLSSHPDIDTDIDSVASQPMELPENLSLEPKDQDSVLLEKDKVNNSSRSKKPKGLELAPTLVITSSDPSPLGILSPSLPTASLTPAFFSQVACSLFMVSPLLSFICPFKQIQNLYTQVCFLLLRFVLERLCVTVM
Put shortly:
as §1

Assay [9] concerns the target ETV1 (Homo sapiens, UniProt P50549 1-477). In a few lines: as §1
Assay [10] addresses T6, ETV7 (Homo sapiens, UniProt Q9Y603 1-341).
T6 sequence: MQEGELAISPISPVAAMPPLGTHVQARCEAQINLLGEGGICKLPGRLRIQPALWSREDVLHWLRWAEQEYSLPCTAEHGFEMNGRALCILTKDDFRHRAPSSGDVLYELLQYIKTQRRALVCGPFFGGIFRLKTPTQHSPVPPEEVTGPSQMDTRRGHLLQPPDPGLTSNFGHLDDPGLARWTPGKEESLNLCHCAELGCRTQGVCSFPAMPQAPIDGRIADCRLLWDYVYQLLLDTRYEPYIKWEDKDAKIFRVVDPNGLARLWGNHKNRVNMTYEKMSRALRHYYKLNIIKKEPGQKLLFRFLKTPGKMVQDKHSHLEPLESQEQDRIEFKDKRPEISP
In a few lines:
as §1

Assay [11] addresses SPI1 (Homo sapiens, UniProt P17947 1-270). In a few lines:
as §1

Assay [12] addresses T7, FEV (Homo sapiens, UniProt Q99581 1-238).
T7 sequence: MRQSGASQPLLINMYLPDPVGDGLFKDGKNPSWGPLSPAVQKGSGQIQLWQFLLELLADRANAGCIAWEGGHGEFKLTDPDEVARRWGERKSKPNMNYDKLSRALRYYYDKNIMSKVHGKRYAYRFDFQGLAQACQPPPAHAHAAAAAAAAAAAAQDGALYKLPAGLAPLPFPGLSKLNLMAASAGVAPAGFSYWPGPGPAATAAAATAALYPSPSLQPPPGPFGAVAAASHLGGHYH
Put shortly:
as §1

Assay [13] deals with T8, SPDEF (Homo sapiens, UniProt O95238 1-335).
T8 sequence: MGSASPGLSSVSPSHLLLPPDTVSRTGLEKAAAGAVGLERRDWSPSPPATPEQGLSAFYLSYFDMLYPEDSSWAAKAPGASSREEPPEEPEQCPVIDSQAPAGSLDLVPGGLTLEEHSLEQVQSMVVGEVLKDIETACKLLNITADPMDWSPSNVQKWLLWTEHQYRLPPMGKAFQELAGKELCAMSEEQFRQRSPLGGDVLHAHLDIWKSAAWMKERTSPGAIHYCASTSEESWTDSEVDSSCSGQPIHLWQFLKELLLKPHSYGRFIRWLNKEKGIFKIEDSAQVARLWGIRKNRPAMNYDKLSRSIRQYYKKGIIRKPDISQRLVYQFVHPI
Put shortly: as §1

Sequence of ETV1 (P50549 whole entry): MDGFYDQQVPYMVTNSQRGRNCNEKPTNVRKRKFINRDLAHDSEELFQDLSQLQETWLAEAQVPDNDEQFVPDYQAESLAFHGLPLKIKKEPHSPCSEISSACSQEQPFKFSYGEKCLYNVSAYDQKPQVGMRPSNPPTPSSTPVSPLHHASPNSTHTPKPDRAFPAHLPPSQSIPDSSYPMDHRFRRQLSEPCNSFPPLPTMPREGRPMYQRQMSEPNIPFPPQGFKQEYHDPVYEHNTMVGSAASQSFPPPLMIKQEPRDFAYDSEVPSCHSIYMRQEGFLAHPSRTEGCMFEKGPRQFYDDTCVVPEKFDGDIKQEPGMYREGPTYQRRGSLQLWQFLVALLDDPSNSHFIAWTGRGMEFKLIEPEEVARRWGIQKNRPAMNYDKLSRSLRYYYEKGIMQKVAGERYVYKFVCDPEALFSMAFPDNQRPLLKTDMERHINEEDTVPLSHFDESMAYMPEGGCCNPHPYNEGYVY
Sequence of ELF1 (P32519 whole entry): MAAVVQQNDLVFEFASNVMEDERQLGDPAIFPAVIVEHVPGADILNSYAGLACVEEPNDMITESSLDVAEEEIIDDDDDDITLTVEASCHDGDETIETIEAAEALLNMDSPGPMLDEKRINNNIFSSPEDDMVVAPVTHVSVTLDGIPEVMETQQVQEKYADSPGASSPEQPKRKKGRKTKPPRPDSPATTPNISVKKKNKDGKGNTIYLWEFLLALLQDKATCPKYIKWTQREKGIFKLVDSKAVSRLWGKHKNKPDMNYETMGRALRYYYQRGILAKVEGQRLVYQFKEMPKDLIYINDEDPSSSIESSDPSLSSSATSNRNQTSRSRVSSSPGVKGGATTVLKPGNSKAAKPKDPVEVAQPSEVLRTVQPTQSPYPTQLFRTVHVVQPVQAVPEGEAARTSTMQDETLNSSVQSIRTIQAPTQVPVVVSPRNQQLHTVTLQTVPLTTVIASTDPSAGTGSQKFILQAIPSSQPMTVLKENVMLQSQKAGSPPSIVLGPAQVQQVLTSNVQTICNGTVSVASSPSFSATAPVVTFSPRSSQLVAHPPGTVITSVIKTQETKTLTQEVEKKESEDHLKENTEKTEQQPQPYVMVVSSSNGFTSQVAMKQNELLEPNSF
Sequence of ELF4 (Q99607 whole entry): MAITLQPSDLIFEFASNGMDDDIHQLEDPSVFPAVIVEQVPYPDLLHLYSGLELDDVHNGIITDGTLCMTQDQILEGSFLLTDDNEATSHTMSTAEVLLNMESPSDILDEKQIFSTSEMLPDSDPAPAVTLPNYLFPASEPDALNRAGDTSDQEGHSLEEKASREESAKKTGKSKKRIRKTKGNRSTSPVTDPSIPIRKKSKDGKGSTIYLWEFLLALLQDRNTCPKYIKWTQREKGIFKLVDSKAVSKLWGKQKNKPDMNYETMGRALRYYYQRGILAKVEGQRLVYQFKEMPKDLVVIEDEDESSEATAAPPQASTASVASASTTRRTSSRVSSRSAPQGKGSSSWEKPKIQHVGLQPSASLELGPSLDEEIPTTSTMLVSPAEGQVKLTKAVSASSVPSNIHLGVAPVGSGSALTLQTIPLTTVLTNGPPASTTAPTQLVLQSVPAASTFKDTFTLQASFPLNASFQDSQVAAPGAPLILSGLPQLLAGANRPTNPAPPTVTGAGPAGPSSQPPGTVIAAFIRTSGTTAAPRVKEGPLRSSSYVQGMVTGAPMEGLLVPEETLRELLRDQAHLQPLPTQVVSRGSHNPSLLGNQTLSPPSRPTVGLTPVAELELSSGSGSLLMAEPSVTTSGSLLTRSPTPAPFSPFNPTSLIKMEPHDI

Turning to GAGCTT, the binding signal in assay [1] was 1.08 fold enrichment (6-mer frequency, TF over GST control); in [2], 1.04 fold enrichment (6-mer frequency, TF over GST control); in [3] it was 1.03 fold enrichment (6-mer frequency, TF over GST control).
For TAGCGT, the binding signal is 1 fold enrichment (6-mer frequency, TF over GST control) in [4]; 1.02 fold enrichment (6-mer frequency, TF over GST control) in assay [5]; 1 fold enrichment (6-mer frequency, TF over GST control) in assay [6]; 1.03 fold enrichment (6-mer frequency, TF over GST control) in assay [2]; 1.02 fold enrichment (6-mer frequency, TF over GST control) in assay [7]; 1.07 fold enrichment (6-mer frequency, TF over GST control) in [8]. Further, the binding signal in [9] is 1.03 fold enrichment (6-mer frequency, TF over GST control); in assay [10], 1 fold enrichment (6-mer frequency, TF over GST control); in assay [3] it was 1.04 fold enrichment (6-mer frequency, TF over GST control).
With TGACGG, the binding signal is 1.02 fold enrichment (6-mer frequency, TF over GST control) in assay [11]; 1.06 fold enrichment (6-mer frequency, TF over GST control) in [12]; 1.04 fold enrichment (6-mer frequency, TF over GST control) in assay [2]; 1.06 fold enrichment (6-mer frequency, TF over GST control) in assay [13]; 1.02 fold enrichment (6-mer frequency, TF over GST control) in [10].
With AGAGCT, the binding signal in [1] was 1.04 fold enrichment (6-mer frequency, TF over GST control); in assay [6] it was 1.01 fold enrichment (6-mer frequency, TF over GST control); in assay [11] it was 1.01 fold enrichment (6-mer frequency, TF over GST control); in assay [2], 1.03 fold enrichment (6-mer frequency, TF over GST control).

The record behind these values is article PMC7862700, “An all-to-all approach to the identification of sequence-specific readers for epigenetic DNA modifications on cytosine”.
